Experimental data taken from PubChem BioAssay (NCI).
This is part of a sample that, as a whole, favours compounds with a hit. Of some 79,000 tested, about 15% had one in any assay. A number with no mark means an inactive call. The source made the active and inactive calls. Rule as the data show it: active = growth inhibition above about 70%; inactive = the rest.

How the values were obtained:
[1] = NCI Yeast Anticancer Drug Screen. Data for the rad50 strain (AID 155);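 also: 0% = growth of vehicle-only cultures of the same strain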; conditions: S. cerevisiae rad50 strain growth inhibition, hits give high values
Method in brief: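 Yeast carrying a defined DNA repair defect were exposed to test compounds, and growth was compared with vehicle-treated controls to give percent inhibition.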

[2] = NCI Yeast Anticancer Drug Screen. Data for the mec2-1 strain (AID 157); conditions: S. cerevisiae mec2-1 strain, hits give high values
Method in brief: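 Growth inhibition is read against vehicle-treated controls after compound exposure of the mec2-1 yeast strain, which is defective in DNA damage repair or cell cycle control.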

[3] = NCI Yeast Anticancer Drug Screen. Data for the sgs1 mgt1 strain (AID 161);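 also: 0% = growth of cultures given vehicle only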; conditions: S. cerevisiae sgs1 mgt1 strain, hits give high values
Method in brief: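 Compounds are added to genetically altered yeast, and growth is compared with cultures given vehicle alone to give percent inhibition.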

[4] = NCI Yeast Anticancer Drug Screen. Data for the cln2 rad14 strain (AID 165);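 also: 0% = growth equal to vehicle treated cultures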; conditions: S. cerevisiae cln2 rad14 strain, hits give high values
Method in brief: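 Growth inhibition, relative to vehicle-treated controls, is the read-out. The test organism is a yeast strain with defined genetic alterations, cln2 rad14.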

[5] = NCI Yeast Anticancer Drug Screen. Data for the bub3 strain (AID 167); conditions: S. cerevisiae bub3 mutant strain, hits give high values
Method in brief: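 Compounds were applied to a genetically altered yeast strain carrying a cell-cycle control defect. Growth inhibition was scored against vehicle-treated controls.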

[6] = NCI Yeast Anticancer Drug Screen. Data for the mlh1 rad18 strain (AID 175); conditions: S. cerevisiae mlh1 rad18 strain growth inhibition, hits give high values
Method in brief: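 Cells of a genetically altered yeast strain, deficient in DNA damage repair, were treated with compound. Their growth was then compared with that of vehicle-treated cultures to give inhibition.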

[7] = at 5.0 µM (retest, dose inferred, filed as 0.5)
[8] = at 50.0 µM (retest, dose inferred, filed as 5.0)

SMILES: CCC(c1ccc(O)c(C2CCCCC2)c1)C(CC)c1ccc(OC(=O)c2ccccc2)c(C2CCCCC2)c1 (configuration not stated)
- growth inhibition [1, 7]: 0%
- growth inhibition [1, 8]: -2%
- growth inhibition ([1]; at 50.0 µM): -16.8%
- growth inhibition [2, 7]: -21%
- growth inhibition [2, 8]: 10%
- growth inhibition ([2]; at 50.0 µM): -10.8%
- growth inhibition [3, 7]: -11%
- growth inhibition [3, 8]: 11%
- growth inhibition ([3]; at 50.0 µM): -17.1%
- growth inhibition [4, 7]: -4%
- growth inhibition [4, 8]: -8%
- growth inhibition ([4]; at 50.0 µM): 26.8%
- growth inhibition [5, 7]: 0%
- growth inhibition [5, 8]: -6%
- growth inhibition ([5]; at 50.0 µM): 1.15%
- growth inhibition [6, 7]: -14%
- growth inhibition [6, 8]: -9%
- growth inhibition ([6]; at 50.0 µM): -8.9%

SMILES: OC(Cc1ccccc1)(c1ccccc1)C(O)(Cc1ccccc1)c1ccccc1 (configuration not stated)
- growth inhibition [1, 7]: 30%
- growth inhibition [1, 8]: 79% (active)
- growth inhibition ([1]; at 50.0 µM): 85.2% (active)
- growth inhibition [2, 7]: 20%
- growth inhibition [2, 8]: 54%
- growth inhibition ([2]; at 50.0 µM): 78.5% (active)
- growth inhibition [3, 7]: 0%
- growth inhibition [3, 8]: 52%
- growth inhibition ([3]; at 50.0 µM): 78.4% (active)
- growth inhibition [4, 7]: 13%
- growth inhibition [4, 8]: 53%
- growth inhibition ([4]; at 50.0 µM): 85.7% (active)
- growth inhibition [5, 7]: 15%
- growth inhibition [5, 8]: 61%
- growth inhibition ([5]; at 50.0 µM): 74.5% (active)
- growth inhibition [6, 7]: 26%
- growth inhibition [6, 8]: 76% (active)
- growth inhibition ([6]; at 50.0 µM): 87.2% (active)

SMILES: CCOC(=O)CCc1ccc(OC)c(OC)c1
- growth inhibition [1, 7]: 1%
- growth inhibition [1, 8]: -2%
- growth inhibition ([1]; at 50.0 µM): -9.55%
- growth inhibition [2, 7]: 16%
- growth inhibition [2, 8]: -4%
- growth inhibition ([2]; at 50.0 µM): 23%
- growth inhibition [3, 7]: 0%
- growth inhibition [3, 8]: -2%
- growth inhibition ([3]; at 50.0 µM): 22.9%
- growth inhibition [4, 7]: 3%
- growth inhibition [4, 8]: -8%
- growth inhibition ([4]; at 50.0 µM): 38.7%
- growth inhibition [5, 7]: -2%
- growth inhibition [5, 8]: 19%
- growth inhibition ([5]; at 50.0 µM): 17.4%
- growth inhibition [6, 7]: 2%
- growth inhibition [6, 8]: -1%
- growth inhibition ([6]; at 50.0 µM): -5.15%

SMILES: COCC1C(=O)c2cc3c(cc2C12C=CC1(C=C2)OCCO1)OCO3 (configuration not stated)
- growth inhibition [1, 7]: 36%
- growth inhibition [1, 8]: 7%
- growth inhibition ([1]; at 50.0 µM): 86% (active)
- growth inhibition [2, 7]: 15%
- growth inhibition [2, 8]: -7%
- growth inhibition ([2]; at 50.0 µM): 91.8% (active)
- growth inhibition [3, 7]: 35%
- growth inhibition [3, 8]: -2%
- growth inhibition ([3]; at 50.0 µM): 92.8% (active)
- growth inhibition [4, 7]: 9%
- growth inhibition [4, 8]: 20%
- growth inhibition ([4]; at 50.0 µM): 90.2% (active)
- growth inhibition [5, 7]: 40%
- growth inhibition [5, 8]: -7%
- growth inhibition ([5]; at 50.0 µM): 91.1% (active)
- growth inhibition [6, 7]: 50%
- growth inhibition [6, 8]: -14%
- growth inhibition ([6]; at 50.0 µM): 88.2% (active)

SMILES: CC(C)C1(c2ccccc2)C(=O)c2ccccc2C1=O
- growth inhibition [1, 7]: -6%
- growth inhibition [1, 8]: 42%
- growth inhibition ([1]; at 50.0 µM): 71.8% (active)
- growth inhibition [2, 7]: -7%
- growth inhibition [2, 8]: 50%
- growth inhibition ([2]; at 50.0 µM): 77.5% (active)
- growth inhibition [3, 7]: -5%
- growth inhibition [3, 8]: 73% (active)
- growth inhibition ([3]; at 50.0 µM): 84.7% (active)
- growth inhibition [4, 7]: 2%
- growth inhibition [4, 8]: 10%
- growth inhibition ([4]; at 50.0 µM): 68.2%
- growth inhibition [5, 7]: -11%
- growth inhibition [5, 8]: 14%
- growth inhibition ([5]; at 50.0 µM): 79.2% (active)
- growth inhibition [6, 7]: -8%
- growth inhibition [6, 8]: 37%
- growth inhibition ([6]; at 50.0 µM): 46.1%

SMILES: COC(O)C(=O)c1c2c(cc3c1CC1(Cc4cc5c(cc4C1)CCC5)C3)CCC2 (configuration not stated)
- growth inhibition [1, 7]: 69%
- growth inhibition [1, 8]: 98% (active)
- growth inhibition ([1]; at 50.0 µM): 69%
- growth inhibition [2, 7]: 99% (active)
- growth inhibition [2, 8]: 99% (active)
- growth inhibition ([2]; at 50.0 µM): 80.5% (active)
- growth inhibition [3, 7]: 94% (active)
- growth inhibition [3, 8]: 98% (active)
- growth inhibition ([3]; at 50.0 µM): 83.2% (active)
- growth inhibition [4, 7]: 99% (active)
- growth inhibition [4, 8]: 98% (active)
- growth inhibition ([4]; at 50.0 µM): 87.6% (active)
- growth inhibition [5, 7]: 99% (active)
- growth inhibition [5, 8]: 98% (active)
- growth inhibition ([5]; at 50.0 µM): 88.5% (active)
- growth inhibition [6, 7]: 99% (active)
- growth inhibition [6, 8]: 98% (active)
- growth inhibition ([6]; at 50.0 µM): 90.5% (active)

SMILES: O=C1C(=O)N(c2cc(Cl)ccc2Cl)C(=O)C(=O)C1c1nc2ccccc2o1
- growth inhibition [1, 7]: 4%
- growth inhibition [1, 8]: 4%
- growth inhibition ([1]; at 50.0 µM): 53.2%
- growth inhibition [2, 7]: 15%
- growth inhibition [2, 8]: 15%
- growth inhibition ([2]; at 50.0 µM): 37.9%
- growth inhibition [3, 7]: 22%
- growth inhibition [3, 8]: 22%
- growth inhibition ([3]; at 50.0 µM): 36.8%
- growth inhibition [4, 7]: 10%
- growth inhibition [4, 8]: 10%
- growth inhibition ([4]; at 50.0 µM): 81.2% (active)
- growth inhibition [5, 7]: 2%
- growth inhibition [5, 8]: 2%
- growth inhibition ([5]; at 50.0 µM): 57.1%
- growth inhibition [6, 7]: 12%
- growth inhibition [6, 8]: 12%
- growth inhibition ([6]; at 50.0 µM): 31.9%

SMILES: Cc1ccc(N=C=C(c2ccccc2)c2ccccc2)cc1
- growth inhibition [1, 7]: 12%
- growth inhibition [1, 8]: 46%
- growth inhibition ([1]; at 50.0 µM): 67.5%
- growth inhibition [2, 7]: 26%
- growth inhibition [2, 8]: 39%
- growth inhibition ([2]; at 50.0 µM): 59.3%
- growth inhibition [3, 7]: 17%
- growth inhibition [3, 8]: 70% (active)
- growth inhibition ([3]; at 50.0 µM): 65.8%
- growth inhibition [4, 7]: 9%
- growth inhibition [4, 8]: 35%
- growth inhibition ([4]; at 50.0 µM): 48%
- growth inhibition [5, 7]: 28%
- growth inhibition [5, 8]: 58%
- growth inhibition ([5]; at 50.0 µM): 67.2%
- growth inhibition [6, 7]: 30%
- growth inhibition [6, 8]: 77% (active)
- growth inhibition ([6]; at 50.0 µM): 71.2% (active)

SMILES: CCCCCCCCCCCCCCCCNC(=S)N/C=C(/C#N)C(=O)OC
- growth inhibition [1, 7]: 78% (active)
- growth inhibition [1, 8]: 99% (active)
- growth inhibition ([1]; at 50.0 µM): 99% (active)
- growth inhibition [2, 7]: 89% (active)
- growth inhibition [2, 8]: 99% (active)
- growth inhibition ([2]; at 50.0 µM): 99.2% (active)
- growth inhibition [3, 7]: 39%
- growth inhibition [3, 8]: 99% (active)
- growth inhibition ([3]; at 50.0 µM): 99.2% (active)
- growth inhibition [4, 7]: 67%
- growth inhibition [4, 8]: 98% (active)
- growth inhibition ([4]; at 50.0 µM): 98.8% (active)
- growth inhibition [5, 7]: 99% (active)
- growth inhibition [5, 8]: 99% (active)
- growth inhibition ([5]; at 50.0 µM): 99.4% (active)
- growth inhibition [6, 7]: 57%
- growth inhibition [6, 8]: 99% (active)
- growth inhibition ([6]; at 50.0 µM): 99.2% (active)
